# From PubChem BioAssay
# hgDAF-12 ag – activates the H. glycines DAF-12 receptor ligand-binding domain. HEK293 GAL4-hgDAF12 UAS-luciferase reporter, agonist luminescence; normalized to butyrate control. activation, % at 6.8 µM. 370,000 tested, 1.8% active. AID 687014;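 active = activation above a cutoff set at the mean of all screened compounds plus 3 SD, cut at about 10% in these data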;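 also: 0% = DMSO wells and 100% = sodium butyrate wells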
# hcDAF-12 act – H. contortus DAF-12 activation, primary screen | HEK293 hcDAF-12 lit1-tk-luc reporter, luminescence; 0% DMSO, 100% Δ7-dafachronic acid | activation, % at 6.8 µM | 370,000 tested, 1.4% active;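 active = activation above the mean of all tested compounds plus 3 SD, cut at about 5.5% in these data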;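 also: 100% = response to 3 µM Δ7-dafachronic acid high control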
# DAX1 inh-1 – inhibitors of human orphan nuclear receptor DAX1 (NR0B1) | 340,000 tested, 0.99% active | P51843 | inhibition, % at 6.75 µM | HEK293 Gal4-DAX1 luciferase reporter, luminescence;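 active = inhibition above the mean over all tested compounds plus 3 SD, cut at about 4.2% in these data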;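 also: 0% = DAX1-transfected cells with DMSO and 100% = empty-vector control cells with DMSO; inhibition shows as a rise in luminescence from relieved DAX1 repression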
# Target sequence (P51843 207-470 limits assumed): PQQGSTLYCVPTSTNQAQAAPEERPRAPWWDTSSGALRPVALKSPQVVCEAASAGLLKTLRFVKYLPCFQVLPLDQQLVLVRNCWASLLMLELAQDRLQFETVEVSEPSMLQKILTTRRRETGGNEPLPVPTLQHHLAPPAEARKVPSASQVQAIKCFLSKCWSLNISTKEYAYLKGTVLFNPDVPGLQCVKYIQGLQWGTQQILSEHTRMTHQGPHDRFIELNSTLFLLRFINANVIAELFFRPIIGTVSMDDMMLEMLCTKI
# ssDAF12 agonist – S. stercoralis DAF-12 activation, primary screen; HEK293 ssDAF-12/GRIP1 lit1-tk-luc reporter, luminescence; % of 3 µM dafachronic acid response; activation, % at 6.8 µM; 370,000 tested, 1% active; AID 652126;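 active = activation above the mean over all tested compounds plus 3 SD, cut at about 0.9% in these data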;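 also: 0% = DMSO-only wells and 100% = 3 µM delta7-dafachronic acid wells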
# DAX1 inh-2 – DAX1 (NR0B1) inhibition, primary screen. 370,000 tested, 1.1% active. HEK293T StAR-luciferase reporter, SF-1/DAX-1 repression relief. inhibition, % at 6.8 µM;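 active = inhibition above the mean over all tested compounds plus 3 SD, cut at about 3.6% in these data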;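 also: 0% = DAX-1 cells with DMSO and 100% = cells lacking DAX-1 with DMSO; higher inhibition means more luminescence from relief of DAX-1 repression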
# LXRb hcDAF ctr – activates human LXR-beta, counter-screen for hcDAF-12 agonists; HEK293 Gal4-LXR tk-luc reporter, luminescence, 24 h; normalized: DMSO 0%, positive control 100%; shares compounds with hcDAF-12 act; activation, % at 6.8 µM; 3,400 tested, under 10 active;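 active = mean percent activation of the reporter above a cutoff set as the average over tested compounds plus their standard deviation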
# hcDAF12 ag – hcDAF-12 agonism, confirmation assay; shares compounds with hcDAF-12 act; 3,400 tested, 61% active; HEK293 hcDAF-12 lit1-tk-luc reporter, luminescence; % of Δ7-dafachronic acid response; activation, % at 6.8 µM;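 active = mean activation across triplicate tests above the threshold derived from the earlier primary screen, cut at about 5.5% in these data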;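 also: 0% = DMSO only wells and 100% = 3 µM Δ7-dafachronic acid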
# The depositor's hits bear a star; nt = no result given. Most compounds without a hit are left out; they make up all but 4.1% or so of the library.
SMILES,hgDAF-12 ag,hcDAF-12 act,DAX1 inh-1,ssDAF12 agonist,DAX1 inh-2,LXRb hcDAF ctr,hcDAF12 ag
O=C(N[C@H](Cc1ccccc1)C(=O)NCc1ccccn1)[C@H]1O[C@@H](n2ccc(=O)[nH]c2=O)[C@H](O)[C@@H]1O,-1,2,nt,-1,0,nt,nt
COC(=O)c1c[nH]n2c(=O)c(Cl)c(C)nc12,1,8.7*,3,-1,0,0,2
Nc1ccccc1SSc1ccccc1N,4,11*,1,0,-1,0,5
Cc1c(Cc2ccccc2)c(=O)oc2c(C)c(OCC(=O)NCC3CCC(C(=O)O)CC3)ccc12 (stereo not drawn),2,7.3*,2,1,1,0,0
NS(=O)(=O)c1ccc(N=Nc2c(O)c(C(=O)O)cc3ccccc23)cc1,-3,1,0,-1,-1,nt,nt
c1ccc(-c2c[nH]c3cccc(-c4cc5ccccc5o4)c23)cc1,3,3,nt,0,-1,nt,nt
Cc1ccc(/C=C2\OC(=O)c3ccccc32)cc1,10,8.4*,2,0,1,1,8.5*
Cc1cc2ccccn2c1C(=O)Nc1ccc(Cl)cc1,10,8.8*,3,0,1,1,9.4*
COc1cc2ccccc2cc1C(=O)Nc1nccs1,11*,10.0*,1,1.4*,1,1,11*
COc1ccc2nc3cc(Cl)ccc3c(C#N)c2c1,-2,1,1,-1,1,nt,nt
Cn1ccc(C(=O)N/N=C/c2c[nH]c3ccccc23)n1,8,12*,2,0.9*,0,0,5
COc1ccc(C2Nc3ccccc3C(=O)N2c2ccc(C)cc2)cc1COc1ccccn1 (stereo not drawn),8,6.9*,-1,1,3.6*,1,8.7*
CC(=O)c1cccc(NC(=O)c2cnccn2)c1,-2,0,2,-1,0,nt,nt
O=C(NN=Cc1ccccc1C(F)(F)F)c1cc(-c2ccc(Cl)cc2)n[nH]1,2,-4,nt,-2,0,nt,nt
CCC(NC(=O)CN1CCN(c2cccc(OC)c2)CC1)c1ccccc1 (stereo not drawn),-1,1,nt,-1,-2,nt,nt
COCCn1c(C)cc(C(=O)CSc2nc3ccccc3s2)c1C,-7,-2,-3,-2,-1,nt,nt
c1ccn(-c2ccc(-c3ccn[nH]3)cc2)c1,13*,10*,4,2.2*,2,1,4
COc1ccccc1Cc1c(-c2ccccc2)nc2c3ccccc3ccn12,8,6.6*,nt,1.4*,1,0,6.0*
O=C(COC(=O)c1ccc([N+](=O)[O-])o1)Nc1ccc(F)cc1,0,0,-1,-1,-2,nt,nt
Cc1ccc(S(=O)(=O)CCC(=O)N(CCCN2CCOCC2)c2nc3ccccc3s2)cc1,6,3,1,0,3,nt,nt
CNC(=S)N/N=C1\C(=O)c2cccc3cccc1c23,2,11*,0,0,0,0,9.7*
CCC(=O)Nc1ccc(NC(=O)c2ccccc2)nc1,11*,7.0*,0,1.0*,4.1*,1,3
COc1cccc(N(C)C(=O)[C@@H](C)[C@@H](O)c2ccc(Cl)cc2)c1,-1,-3,nt,-1,-1,nt,nt
COc1ccc(CN(CCN2CCOCC2)C(=O)c2ccc(F)cc2Cl)cc1OC,0,-3,nt,-1,1,nt,nt
CC(=O)Nc1sc2c(c1-c1nc3ccccc3s1)CCN(C(C)C)CC2,-1,13*,nt,1.1*,nt,1,15*
SMILES,hgDAF-12 ag,hcDAF-12 act,DAX1 inh-1,ssDAF12 agonist,DAX1 inh-2,LXRb hcDAF ctr,hcDAF12 ag
Cc1ccc(C)c(-c2nc3ccc(N)cc3[nH]2)c1,-1,-1,3,-1,0,nt,nt
CN(C)[C@@H]1CCN(c2cccc3c2S(=O)(=O)N(C2CC2)CCCO3)C1,2,1,nt,-1,-1,nt,nt
Cc1ccccc1C(=O)N(C)[C@H]1C[C@H]2c3[nH]c4c(-c5ccc6c(c5)OCO6)cccc4c3CCN2C(=O)[C@H]1[C@H](C)O,2,0,nt,-1,0,nt,nt
O=C(NCc1ccco1)O[C@@H]1CC[C@@]23CCCN2C(=O)CCC[C@H]3C1,0,-1,nt,-1,nt,nt,nt
COC(=O)c1ccc(N=NNc2ccc(C(=O)OC)cc2)cc1,7,10*,-1,0,3,1,12*
OC(c1ccccc1)(c1ccccc1)C1CCN(CCCNc2ccccc2F)CC1,1,1,nt,0,1,nt,nt
O=C(Nc1nc2ccccc2s1)c1cnccn1,13*,7.5*,1,1,4.0*,1,6.6*
COc1ccc(-n2c(SCC(=O)NCC3CCCO3)nc3c([nH]c4ccccc43)c2=O)cc1OC (stereo not drawn),10*,8.1*,0,0,-1,0,5
O=C(CCCCl)Oc1ccc2cc(-c3ccc4ccccc4n3)c(=O)oc2c1,4,8.4*,0,0,1,0,5
Cc1ccc(-c2cc(-c3ccc(F)cc3)n[nH]2)c(O)c1,18*,20*,12*,4.8*,2,2,18*
O=C(Nc1ccc(F)cc1)c1nsc(Cl)c1Cl,11*,9.7*,3,2.8*,2,1,11*
O=C(Cc1ccccc1)N/N=C/c1ccc(OCC(=O)Nc2ccccc2)cc1,0,-1,1,-1,-1,nt,nt
C=CCN1[C@@H](C)COc2cccc(N3CCSCC3)c2S1(=O)=O,-1,-1,nt,-2,0,nt,nt
COC(=O)C1CN(Cc2cn(Cc3ccc(C)cc3)nn2)CCS(=O)(=O)N1Cc1ccc(Cl)cc1 (stereo not drawn),-4,-4,nt,-1,-3,nt,nt
O=C(O)Cc1ccc2ccc3ccccc3c2c1,1,8.5*,nt,0,0,0,5
C/C(=N\NC(=O)c1ccncc1)c1cccs1,4,-1,2,-1,1,nt,nt
Cc1nc(Nc2ccccc2)c2oc3ccc(Cl)cc3c2n1,4,0,0,-1,0,nt,nt
Cc1cc2ccccn2c1C(=O)Nc1ccccc1,4,9.7*,1,1.0*,1,0,9.6*
C=CCN1CC(COCc2ccccc2)OCCS1(=O)=O (stereo not drawn),0,-1,nt,0,0,nt,nt
O=C(Nc1cccc(F)c1)Nc1ccccn1,8,8.7*,3,-1,1,1,1
Cc1cc(SCC(=O)c2cccs2)nc2ccccc12,9,8.8*,2,0,1,0,4
CN(C)c1cccc(/C=C(\C#N)c2ccccc2)c1,19*,7.1*,0,1.2*,-1,2,9.0*
FC(F)(F)c1ccccc1Cc1c(-c2cccc(Cl)c2)nc2c3ccccc3ccn12,5,8.3*,nt,1.6*,2,0,4
